This is part of a sample that, as a whole, favours compounds with a hit. Of some 83,000 tested, about 20% had one in any assay.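 Single-concentration screen, 48 h exposure, 96-well plates. Endpoint: percent growth. Below 10 = active.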 The source made the active and inactive calls.
How the values were obtained:
Assay in all cases: NCI-60 one-dose screen, 48 h (100 = growth as untreated, 0 = no growth, -100 = all killed)
SR leukemia = conditions: 10 µM unless noted
RPMI-8226 leukemia = conditions: 10 µM unless noted
OVCAR-8 ovarian = conditions: 10 µM unless noted
OVCAR-5 ovarian = conditions: 10 µM unless noted
OVCAR-4 ovarian = conditions: 10 µM unless noted
SK-OV-3 ovarian = conditions: 10 µM unless noted
IGROV1 ovarian = conditions: 10 µM unless noted
OVCAR-3 ovarian = conditions: 10 µM unless noted
NCI/ADR-RES ovarian = conditions: 10 µM unless noted
HS 578T breast = conditions: 10 µM

Measured: growth

CCN(CC)CCC(CNc1ccnc2cc(Cl)ccc12)c1ccc(O)cc1 (centres undefined)
inactive: SR leukemia 47.5% | RPMI-8226 leukemia 51.3% | OVCAR-8 ovarian 92.2% | OVCAR-5 ovarian 103% | OVCAR-4 ovarian 91.4% | SK-OV-3 ovarian 104% | IGROV1 ovarian 78.1% | OVCAR-3 ovarian 98.7% | NCI/ADR-RES ovarian 99.8%

CC(C)COC(=O)NC(C)(C)C
inactive: SR leukemia 91.5% | RPMI-8226 leukemia 103% | OVCAR-8 ovarian 103% | OVCAR-5 ovarian 97.9% | OVCAR-4 ovarian 106% | SK-OV-3 ovarian 103% | IGROV1 ovarian 107% | OVCAR-3 ovarian 105% | NCI/ADR-RES ovarian 106%

O=C(Nc1ccc2ncnc(Nc3ccc(F)c(Cl)c3)c2c1)c1cccs1
inactive: SR leukemia 11.3% | RPMI-8226 leukemia 53% | OVCAR-8 ovarian 66.2% | OVCAR-5 ovarian 76.1% | OVCAR-4 ovarian 47.1% | SK-OV-3 ovarian 54% | IGROV1 ovarian 38.7% | HS 578T breast 72.2% | NCI/ADR-RES ovarian 60.7%

CCOP(=O)(O)OP(=O)(O)OCC
inactive: SR leukemia 91.2% | RPMI-8226 leukemia 95.8% | OVCAR-8 ovarian 119% | OVCAR-5 ovarian 96.9% | OVCAR-4 ovarian 105% | SK-OV-3 ovarian 97.3% | IGROV1 ovarian 97.3% | OVCAR-3 ovarian 105% | NCI/ADR-RES ovarian 105%

Cc1cc(N=Nc2ccc(-c3ccc(N=Nc4ccc(O)c(C(=O)O)c4)cc3)cc2)c(N)c(N=Nc2ccc(C(=O)O)cc2)c1N
inactive: SR leukemia 75.9% | RPMI-8226 leukemia 67.1% | OVCAR-8 ovarian 90.8% | OVCAR-5 ovarian 100% | OVCAR-4 ovarian 97.1% | SK-OV-3 ovarian 103% | IGROV1 ovarian 83.3% | OVCAR-3 ovarian 93.1% | NCI/ADR-RES ovarian 97.7%

CC(C)(C)NC(=O)C(OC(=O)C1CCc2cc(F)ccc2O1)c1ccccc1Cl (centres undefined)
inactive: SR leukemia 98.4% | RPMI-8226 leukemia 99% | OVCAR-8 ovarian 98.3% | OVCAR-5 ovarian 96.6% | OVCAR-4 ovarian 94.9% | SK-OV-3 ovarian 102% | IGROV1 ovarian 92.8% | HS 578T breast 99.7% | NCI/ADR-RES ovarian 95.5%

COC(=O)c1ccc(NC(N)=NCCC(C)(C)c2ccc(C(F)(F)F)cc2)nc1
active: SR leukemia -22.2% | RPMI-8226 leukemia -48.8%
inactive: OVCAR-8 ovarian 50.1% | OVCAR-5 ovarian 74.2% | OVCAR-4 ovarian 31.6% | SK-OV-3 ovarian 60.2% | IGROV1 ovarian 54.7% | HS 578T breast 75.5% | NCI/ADR-RES ovarian 36.6%

O=c1c2sc3ccccc3c2nnn1-c1ccc(F)c(Cl)c1
active: SR leukemia -42% | OVCAR-4 ovarian -5.65% | SK-OV-3 ovarian -8.62%
inactive: RPMI-8226 leukemia 57.3% | OVCAR-8 ovarian 37.7% | OVCAR-5 ovarian 51% | IGROV1 ovarian 21.2% | HS 578T breast 33% | NCI/ADR-RES ovarian 64.5%

CCOC(=O)NNc1cccc(Cl)c1
inactive: SR leukemia 102% | RPMI-8226 leukemia 98.8% | OVCAR-8 ovarian 106% | OVCAR-5 ovarian 88.3% | OVCAR-4 ovarian 106% | SK-OV-3 ovarian 105% | IGROV1 ovarian 94.9% | HS 578T breast 104% | NCI/ADR-RES ovarian 99.3%

COc1ccc(-c2cn(-c3cccc(C(=O)/C=C/c4ccc(O)c(OC)c4)c3)c(=O)[nH]2)cc1
active: SR leukemia 7.01% | RPMI-8226 leukemia -40.4% | IGROV1 ovarian -32.8% | OVCAR-3 ovarian -1.7%
inactive: OVCAR-8 ovarian 11.7% | OVCAR-5 ovarian 33% | OVCAR-4 ovarian 33.6% | SK-OV-3 ovarian 53.6% | NCI/ADR-RES ovarian 12.7%

C#CC[C@@H]1C[C@]2(C)[C@H]3CC=C4[C@H]5CC(C)(C)CC[C@]5(C(=O)NCCCCN)CC[C@@]4(C)[C@]3(C)CC[C@H]2C(C)(C)[C@H]1OC(C)=O
active: SR leukemia 0.939% | RPMI-8226 leukemia -10.2% | OVCAR-8 ovarian 3.77%
inactive: OVCAR-5 ovarian 21.7% | OVCAR-4 ovarian 50.1% | SK-OV-3 ovarian 116% | IGROV1 ovarian 32.8% | OVCAR-3 ovarian 49.3% | HS 578T breast 94.3% | NCI/ADR-RES ovarian 81.7%

COc1cc(Nc2ccnc3ccc(Br)cc23)cc(OC)c1OC
inactive: SR leukemia 15.7% | RPMI-8226 leukemia 30.4% | OVCAR-8 ovarian 36.6% | OVCAR-5 ovarian 51.6% | OVCAR-4 ovarian 62.5% | SK-OV-3 ovarian 36.6% | IGROV1 ovarian 38.2% | OVCAR-3 ovarian 29.8% | NCI/ADR-RES ovarian 12.8%

COc1ccc(C2C3CCc4ccccc4C3=NN2C(=O)c2cc(OC)c(OC)c(OC)c2)cc1O (centres undefined)
inactive: SR leukemia 64.2% | RPMI-8226 leukemia 45.7% | OVCAR-8 ovarian 99.4% | OVCAR-5 ovarian 101% | OVCAR-4 ovarian 103% | SK-OV-3 ovarian 88% | IGROV1 ovarian 46.6% | OVCAR-3 ovarian 109% | NCI/ADR-RES ovarian 102%

CC(=O)[C@H]1CC[C@H]2[C@@H]3CC[C@H]4CC=CC[C@]4(C)[C@H]3CC[C@]12C
inactive: SR leukemia 68.9% | RPMI-8226 leukemia 65.5% | OVCAR-8 ovarian 94.3% | OVCAR-5 ovarian 87% | OVCAR-4 ovarian 89.9% | SK-OV-3 ovarian 101% | IGROV1 ovarian 93.9% | OVCAR-3 ovarian 122% | NCI/ADR-RES ovarian 98.9%

CCCCOc1ncnc2nc[nH]c12
inactive: SR leukemia 88.7% | RPMI-8226 leukemia 95.4% | OVCAR-8 ovarian 99.4% | OVCAR-5 ovarian 103% | OVCAR-4 ovarian 102% | SK-OV-3 ovarian 107% | IGROV1 ovarian 124% | HS 578T breast 100% | NCI/ADR-RES ovarian 105%

CCC1CCc2nc3sc(C(=O)Nc4cccc(F)c4)c(N)c3cc2C1 (centres undefined)
inactive: SR leukemia 12.5% | RPMI-8226 leukemia 44.9% | OVCAR-8 ovarian 86.6% | OVCAR-5 ovarian 90.5% | OVCAR-4 ovarian 99.2% | SK-OV-3 ovarian 83.1% | IGROV1 ovarian 89.2% | HS 578T breast 79.5% | NCI/ADR-RES ovarian 61.8%

NC(=Nc1ccccc1)SCCCSC(N)=Nc1ccccc1
inactive: SR leukemia 94.6% | RPMI-8226 leukemia 73.4% | OVCAR-8 ovarian 86.4% | OVCAR-5 ovarian 86.4% | OVCAR-4 ovarian 76.8% | SK-OV-3 ovarian 97.3% | IGROV1 ovarian 80.1% | HS 578T breast 89% | NCI/ADR-RES ovarian 85.5%

COS(=O)(=O)CCN(CCOS(C)(=O)=O)S(C)(=O)=O
inactive: SR leukemia 95.5% | RPMI-8226 leukemia 99.8% | OVCAR-8 ovarian 94.9% | OVCAR-5 ovarian 101% | OVCAR-4 ovarian 107% | SK-OV-3 ovarian 104% | IGROV1 ovarian 105% | OVCAR-3 ovarian 105% | NCI/ADR-RES ovarian 105%

CNC(=O)c1ccccc1Sc1ccc2c(/C=C/c3ccccn3)n[nH]c2c1
inactive: SR leukemia 10.4% | RPMI-8226 leukemia 25.2% | OVCAR-8 ovarian 28.4% | OVCAR-5 ovarian 41.4% | OVCAR-4 ovarian 34.2% | SK-OV-3 ovarian 44.5% | IGROV1 ovarian 23.1% | OVCAR-3 ovarian 52.7% | NCI/ADR-RES ovarian 36.9%

Cc1cc(NC(=O)c2ccc(N)cc2)ccc1N=Nc1ccc2cc(S(=O)(=O)O)cc(S(=O)(=O)O)c2c1
inactive: SR leukemia 107% | RPMI-8226 leukemia 94% | OVCAR-8 ovarian 107% | OVCAR-5 ovarian 98.7% | OVCAR-4 ovarian 117% | SK-OV-3 ovarian 103% | IGROV1 ovarian 102% | HS 578T breast 110% | NCI/ADR-RES ovarian 108%

CCCCCCCCCCC(C(O)c1ccccc1)N1CCCCC1 (centres undefined)
active: SR leukemia 0.484% | RPMI-8226 leukemia -50.3% | IGROV1 ovarian 2.8%
inactive: OVCAR-8 ovarian 62.8% | OVCAR-5 ovarian 47.4% | OVCAR-4 ovarian 41% | SK-OV-3 ovarian 36.1% | HS 578T breast 18.3% | NCI/ADR-RES ovarian 49.8%

CC(=O)c1cccc(Nc2ncnc3ccc(NC(=O)c4ccco4)cc23)c1
inactive: SR leukemia 90.2% | RPMI-8226 leukemia 75% | OVCAR-8 ovarian 92.1% | OVCAR-5 ovarian 90.4% | OVCAR-4 ovarian 89% | SK-OV-3 ovarian 104% | IGROV1 ovarian 86.1% | HS 578T breast 102% | NCI/ADR-RES ovarian 92.7%

CCCCCCCCCCCCCCC(C(=O)OCC)C(=O)OCC
inactive: SR leukemia 116% | RPMI-8226 leukemia 104% | OVCAR-8 ovarian 103% | OVCAR-5 ovarian 103% | OVCAR-4 ovarian 109% | SK-OV-3 ovarian 112% | IGROV1 ovarian 103% | OVCAR-3 ovarian 110% | NCI/ADR-RES ovarian 104%

Fc1cc(-c2nnc3sc(-c4ccc(Cl)cc4)nn23)c(Cl)cc1Cl
inactive: SR leukemia 61.1% | RPMI-8226 leukemia 102% | OVCAR-8 ovarian 100% | OVCAR-5 ovarian 101% | OVCAR-4 ovarian 92.5% | SK-OV-3 ovarian 107% | IGROV1 ovarian 100% | HS 578T breast 66.1% | NCI/ADR-RES ovarian 104%

O=C(O)c1cn(-c2ccccc2)nc1-c1ccc(O)cc1
inactive: SR leukemia 93.3% | RPMI-8226 leukemia 96.7% | OVCAR-8 ovarian 90.8% | OVCAR-5 ovarian 101% | OVCAR-4 ovarian 92.2% | SK-OV-3 ovarian 92.4% | IGROV1 ovarian 111% | HS 578T breast 94.2% | NCI/ADR-RES ovarian 101%

C=CCOc1c(Br)cc(Br)cc1Br
inactive: SR leukemia 34.8% | RPMI-8226 leukemia 38.7% | OVCAR-8 ovarian 74.3% | OVCAR-5 ovarian 76.2% | OVCAR-4 ovarian 63.4% | SK-OV-3 ovarian 64.9% | IGROV1 ovarian 30% | HS 578T breast 42.2% | NCI/ADR-RES ovarian 63.7%

CCCCCCCCCCCCCC[N+](C)(C)CCCCCCCCCCCCCC
inactive: SR leukemia 35.7% | RPMI-8226 leukemia 12.6% | OVCAR-8 ovarian 49.6% | OVCAR-5 ovarian 79.9% | OVCAR-4 ovarian 62% | SK-OV-3 ovarian 85.5% | OVCAR-3 ovarian 87.5% | NCI/ADR-RES ovarian 104%
active: IGROV1 ovarian 9.59%

NC(N)=N/N=C\c1cccc(OCc2ccccc2)c1
inactive: SR leukemia 19.4% | RPMI-8226 leukemia 69.6% | OVCAR-8 ovarian 89.3% | OVCAR-5 ovarian 85.3% | OVCAR-4 ovarian 64.3% | SK-OV-3 ovarian 81.6% | IGROV1 ovarian 74.7% | OVCAR-3 ovarian 79.1% | NCI/ADR-RES ovarian 76.5%

O=c1c2sc3ncc(Cl)cc3c2nnn1-c1cccc(Cl)c1
inactive: SR leukemia 77.7% | RPMI-8226 leukemia 82.4% | OVCAR-5 ovarian 86.2% | SK-OV-3 ovarian 40.7% | IGROV1 ovarian 63% | OVCAR-3 ovarian 24.7%
active: OVCAR-4 ovarian -7.2%

CCOCC(O)(c1ccc(Cl)cc1)c1ccc(Cl)cc1
inactive: SR leukemia 100% | RPMI-8226 leukemia 107% | OVCAR-5 ovarian 84.4% | OVCAR-4 ovarian 112% | SK-OV-3 ovarian 105% | IGROV1 ovarian 101% | OVCAR-3 ovarian 112% | HS 578T breast 109% | NCI/ADR-RES ovarian 99.7%

Source: PubChem BioAssay (NCI)
